Screening results: PubChem, National Center for Advancing Translational Sciences (NCATS)
Compounds with a hit are over-represented: about 19% of the library has one in this group of screens.
IL-1B inflam inh: blocks inflammasome-driven IL-1 beta release | THP-1 LPS/ATP IL-1B secretion, AlphaLISA, 16 h; stronger effect = lower value | activity change, % at 57.5 µM | actives 4.7% (n = 360,000) | AID 743279; in the data active = activity change below about -50%; inconclusive = mostly about -30% to -49%
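THP-1 cells pretreated 1 hr with compounds (up to 57.5 uM final), then stimulated with LPS (250 ng/mL final) plus ATP (1.25 mM final); secreted IL-1B measured by AlphaLISA after 16 hr, decreased signal indicating inhibition.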
SW480 rerep: induces DNA re-replication in SW480 colon adenocarcinoma cells | SW480 DNA re-replication, Hoechst DNA content imaging, 48 h | Potency, µM (highest dose often 46.1 µM), hits mostly activators | actives 1.8% (n = 340,000); note: nearly all actives have a fitted effect of over 55% in size
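DNA re-replication was detected as more nuclei of elevated Hoechst intensity after 48 hr exposure to compound (23 nL pinned per well of 250 cells).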
DT40 TDP1 CPT: DT40-hTDP1 cell growth loss with CPT | chicken DT40 Tdp1-/-;hTDP1 cells + 20 nM CPT, ATP luminescence, 48 h | Potency, µM (series often up to 46.2 µM), usual class: inhibitors | actives 12% (n = 420,000); note: nearly all actives have a fitted effect of over 55% in size
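Chicken DT40 Tdp1-/- cells complemented with human TDP1, 400 cells/well, exposed to compounds plus 20 nM camptothecin for at least 48 h at 37 C; viability read as ATP content by CellTiter-Glo luminescence.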
BCR signal inh: inhibitors of chronic active B-cell receptor signaling. ABC-DLBCL IkBa-CBG/CBR reporter, luminescence ratio, 4 h. Potency, µM (top dose mostly 46.1 µM), hits mostly inhibitors. actives 0.05% (n = 340,000); active = well fitted inhibition curve with a large enough effect in the signal ratio, with a control signal flat, not every such curve was filed as active; inconclusive = small, poorly fitted or top-dose-only effect, or effect the other way, or a change in a side signal; the % refers to the signal ratio
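TMD8 human ABC-DLBCL cells with doxycycline-inducible IκBα–green luciferase fusion and unfused red luciferase, in 0.5% FBS medium; compounds up to 46 uM, 4 h at 37C. Green/red luminescence ratio, filter-overlap corrected, fitted to concentration-response curves.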
MCF10A rereplic: DNA re-replication induction in MCF 10a cells. actives 2.9% (n = 350,000). MCF 10A DNA re-replication, Hoechst nuclear intensity, 48 h. Potency, µM (highest dose often 46.1 µM), most hits filed as activators; note: nearly all actives have a fitted effect of over 50% in size
TDP1 cell noCPT: qHTS for Inhibitors of human tyrosyl-DNA phosphodiesterase 1 (TDP1): qHTS in cells in absence of CPT; DT40 Tdp1-/- hTDP1 cells, no CPT, ATP luminescence, 48 h; actives 15% (n = 420,000); AID 686978, 2013; Potency, µM (series often up to 46.2 µM), usual class: inhibitors; note: nearly all actives have a fitted effect of over 55% in size
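Chicken DT40 Tdp1-/- cells stably complemented with human TDP1 were seeded at 400 cells/well with DMSO in place of 20 nM camptothecin. After compound pinning, cells grew at least 48 hr at 37 °C; viability read by CellTiter-Glo luminescence.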
A number is an active result. Unless noted, calls come from the whole dose curve; as a rule, active = well fitted curve in the direction sought with a large enough effect; inconclusive = small, poorly fitted or top-dose-only effect, or another doubt; inactive = no such curve, though single readings can be large; an effect the other way counts as inactive or inconclusive.

Results for Cc1ccc2cc(CCNS(=O)(=O)c3ccc(F)cc3)c(=O)[nH]c2c1C ?
IL-1B inflam inh: inactive; SW480 rerep: inactive; DT40 TDP1 CPT: 21µM; BCR signal inh: inactive; MCF10A rereplic: inactive; TDP1 cell noCPT: 18µM

What do the screens show for `CC(C)(C)C1CCc2c(sc(NC(=O)c3ccccc3F)c2C(=O)NCc2ccco2)C1` (centres undefined)?
DT40 TDP1 CPT: inactive; TDP1 cell noCPT: inactive

What do the screens show for `Cc1csc(SCC(=O)Nc2ccc(S(=O)(=O)N3CCCC3)cc2)n1`?
IL-1B inflam inh: inactive; SW480 rerep: inactive; DT40 TDP1 CPT: 18.4µM; BCR signal inh: inactive; MCF10A rereplic: inactive; TDP1 cell noCPT: inactive

How did CCOC(=O)c1ccc(NC(=O)C2CCN(C(=O)c3ccc(OC)c(OC)c3)CC2)cc1 do in these assays?
IL-1B inflam inh: inactive; SW480 rerep: inactive; DT40 TDP1 CPT: inconclusive; BCR signal inh: inconclusive; MCF10A rereplic: inactive; TDP1 cell noCPT: 21µM

Results for COc1cccc(NC(=O)N(CCC(C)C)C2CCN(C(C)C)CC2)c1 ?
DT40 TDP1 CPT: inactive; BCR signal inh: inactive; TDP1 cell noCPT: inconclusive

Results for CC(C)c1ccc(C(C)NC(=S)NC2CCCCC2)cc1 (centres undefined) ?
IL-1B inflam inh: inactive; SW480 rerep: inactive; DT40 TDP1 CPT: 18µM; BCR signal inh: inconclusive; MCF10A rereplic: inconclusive; TDP1 cell noCPT: 4.6µM

How did COCc1nc2oc3ccccc3c(=O)c2cc1C(=O)OC do in these assays?
IL-1B inflam inh: inactive; SW480 rerep: inactive; DT40 TDP1 CPT: inactive; BCR signal inh: inactive; MCF10A rereplic: inactive; TDP1 cell noCPT: inactive

How did CN(CCc1ccccc1)C(=O)c1ccc(NC(=O)Cc2ccc(NC(=O)C3CCN(C(=O)C4CC4)CC3)cc2)cc1 do in these assays?
IL-1B inflam inh: -56; SW480 rerep: inconclusive; DT40 TDP1 CPT: 23µM; MCF10A rereplic: inactive; TDP1 cell noCPT: inconclusive

How did CC(=O)[C@H](CC(C)C)NC(=O)[C@@H](CC(C)C)NC(=O)[C@H](CC(C)C)NC(=O)OCc1ccccc1 do in these assays?
DT40 TDP1 CPT: 0.15µM; TDP1 cell noCPT: 0.19µM

What do the screens show for `Cc1nc(C(F)(F)F)ccc1C(=O)N1CCC1(C)C(=O)NS(=O)(=O)c1ccc(C#N)cc1` (centres undefined)?
IL-1B inflam inh: inactive; DT40 TDP1 CPT: inactive; TDP1 cell noCPT: inactive

Results for OC1COC(O)C(O)C1O (centres undefined) ?
IL-1B inflam inh: inactive; SW480 rerep: inconclusive; DT40 TDP1 CPT: inactive; BCR signal inh: inactive; MCF10A rereplic: inactive; TDP1 cell noCPT: inactive

Results for O=C(COC(=O)c1ccco1)c1ccc(Cl)cc1 ?
IL-1B inflam inh: inactive; SW480 rerep: inconclusive; DT40 TDP1 CPT: inactive; BCR signal inh: inconclusive; MCF10A rereplic: inconclusive; TDP1 cell noCPT: 1.3µM

What do the screens show for `CCc1ccc(NC(=O)C2CCN(c3ncnc4c3nc3n4CCCCC3)CC2)cc1`?
IL-1B inflam inh: inactive; SW480 rerep: inactive; DT40 TDP1 CPT: inconclusive; BCR signal inh: inactive; MCF10A rereplic: inactive; TDP1 cell noCPT: inconclusive

How did O=[N+]([O-])c1ccc(Oc2cccc(C(F)(F)F)c2)nc1 do in these assays?
IL-1B inflam inh: inactive; SW480 rerep: inactive; DT40 TDP1 CPT: 13µM; BCR signal inh: inconclusive; MCF10A rereplic: inactive; TDP1 cell noCPT: inconclusive

How did Cc1ccccc1NC(=O)CCn1nc(-c2ccccc2)c2ccccc2c1=O do in these assays?
DT40 TDP1 CPT: inconclusive; BCR signal inh: inactive; TDP1 cell noCPT: inconclusive

Results for COc1ccc(N2CCN(C(=O)COC(=O)Cc3c(F)cccc3Cl)CC2)cc1 ?
IL-1B inflam inh: inactive; SW480 rerep: inactive; DT40 TDP1 CPT: inconclusive; BCR signal inh: inconclusive; MCF10A rereplic: inactive; TDP1 cell noCPT: inactive
